# Measurements published in PubChem BioAssay AID504773 (Broad Institute, 2011).
# Potency and affinity values are given separately. Unmarked numbers belong to inactive results.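 How the source made its calls: active means polarization signal falls with dose and the fitted half-maximal concentration is at or below ten times the sample's top valid dose; inconclusive means flat curve at 30 to 70% inhibition, or poor fit; inactive means signal rises, flat within 30%, or potency beyond limit.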
# Molecular target: Golgi-associated PDZ and coiled-coil motif-containing protein (Homo sapiens) (UniProt Q9HD26)
# Experiment: potency against CAL PDZ-peptide interaction – biochemical, fluorescence polarization, Cerulean-tagged CAL PDZ, cherry-picks, dose response (AID 504773);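 further: 0% = DMSO neutral wells and -100% = excess unlabeled competitor peptide wells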
# Settings: CAL PDZ-peptide binding, 1 h; series mostly up to 50 µM; activity change, negative = inhibition: at the top concentration
row,Structure (SMILES),"activity change, negative = inhibition [%]"
1,O=C1CN=C(c2ccccc2)c2oc3ccc(Br)cc3c2N1,11.9
2,COc1cc(C)cc(CN2CC=C(c3ccccc3)CC2)c1O,9.35
3,CC(C)CN1CCN(Cc2cccc3c2OCO3)CC1CCO (stereo unspecified),6.14
4,Cn1c(=O)c2c(nc(-c3ccc(N(CCCl)CCCl)cc3)n2C)n(C)c1=O,1.8
5,CSC1=NP(=S)(SC)N2CCCC2=C1C#N (stereo unspecified),13.6
6,c1ccc2[nH]c(CCNC3CCCCC3)nc2c1,7.1
7,COc1cc(/C=C2\C(=O)NC(=O)N(c3ccccc3)C2=O)c([N+](=O)[O-])cc1OC,4.94
8,COc1ccc(CNCCc2c[nH]c3ccccc23)c(OC)c1OC,8.02
9,O=c1[nH]c(CN2CC=C(c3ccccc3)CC2)nc2scc(-c3ccccc3)c12,6.71
10,O=C(c1ccc(F)cc1Cl)N1CCC2(CC1)OCCO2,20.1
11,Cc1cc(C)c(C(=O)N2CCC3(CC2)OCCO3)c(C)c1,-7.3
